Here are results for 116 compounds from PubChem BioAssay AID488969 (Vanderbilt High Throughput Screening Facility, 2010).

Over roughly 110,000 compounds, “z-score” has its median near -0.1; the highest 2% begin near 2. For the sample, the highest values were picked, then their nearest neighbours and some compounds at random. Active and inactive are the calls of the source.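 How the source made its calls: active means z-score in the third read window above 3 or below -3; inactive means the rest.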

For this test, the target named is Metabotropic glutamate receptor 8 (Rattus norvegicus) (UniProt P70579). The test is described as follows: rat mGluR8 modulators via GIRK flux, primary screen, cell-based, thallium flux, HTS (AID 488969). The note with it: HEK293 rat mGluR8, GIRK (G protein-gated inwardly rectifying potassium channel) thallium flux, FluoZin2; at 10 µM; stronger effect = higher value; submaximal glutamate (EC20) added with thallium.
Metabotropic glutamate receptor 8 (Rattus norvegicus), sequence (P70579 whole entry, looked up): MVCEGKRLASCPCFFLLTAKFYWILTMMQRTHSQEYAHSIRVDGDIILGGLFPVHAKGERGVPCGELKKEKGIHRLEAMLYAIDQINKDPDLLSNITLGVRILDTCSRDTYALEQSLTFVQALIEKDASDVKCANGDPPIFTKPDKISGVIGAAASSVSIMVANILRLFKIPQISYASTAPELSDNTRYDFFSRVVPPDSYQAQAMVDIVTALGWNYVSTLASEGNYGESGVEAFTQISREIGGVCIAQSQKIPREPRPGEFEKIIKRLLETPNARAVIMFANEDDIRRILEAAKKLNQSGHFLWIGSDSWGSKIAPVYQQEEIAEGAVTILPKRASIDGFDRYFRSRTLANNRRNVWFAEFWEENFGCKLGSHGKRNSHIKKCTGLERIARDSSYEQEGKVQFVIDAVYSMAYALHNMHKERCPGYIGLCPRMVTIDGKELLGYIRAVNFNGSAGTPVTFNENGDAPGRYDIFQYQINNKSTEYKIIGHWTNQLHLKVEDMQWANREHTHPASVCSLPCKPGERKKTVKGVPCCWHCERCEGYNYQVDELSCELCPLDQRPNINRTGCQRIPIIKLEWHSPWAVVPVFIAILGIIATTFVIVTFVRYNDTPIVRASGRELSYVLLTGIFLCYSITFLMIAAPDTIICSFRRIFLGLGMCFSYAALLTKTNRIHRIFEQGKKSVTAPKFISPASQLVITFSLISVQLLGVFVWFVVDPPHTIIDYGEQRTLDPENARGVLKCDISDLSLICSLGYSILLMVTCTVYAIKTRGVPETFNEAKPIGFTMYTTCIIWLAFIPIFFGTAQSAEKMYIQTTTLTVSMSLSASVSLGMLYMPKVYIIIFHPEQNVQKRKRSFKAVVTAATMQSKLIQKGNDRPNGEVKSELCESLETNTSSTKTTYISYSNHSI
For `CCCCNC(=O)CSc1nc2ccccc2c(=O)n1Cc1ccc2c(c1)OCO2`, the z-score is 0.908.

`CCn1c(SCC(=O)N2CCC(C(N)=O)(N3CCCCC3)CC2)nnc1-c1ccccc1`: the z-score is 2.65. As for `C=CCN(c1ccc(C(=O)NCCc2ccccc2)cc1)S(C)(=O)=O`, the figure is -0.00787; as for `c1cncc(-c2nnc(-c3ccco3)o2)c1`, -0.101.

Consider `Cc1cccc(NC(=S)NCC(c2cccnc2)N(C)C)c1` (stereo unspecified), for which the z-score is 0.286.

As to `Cc1ccc(-c2cc(-c3cccs3)[nH]n2)c(O)c1`, the z-score was 2.77. The result for `Cc1cccc(NC(=O)Cc2cccs2)n1` reads -0.58; that for `CCOC(=O)c1c(C)[nH]c(C2=NNC(=Nc3ccccc3OC)SC2)c1C`, -0.32; that for `CCc1cc(C(=O)OC)c(NC(=O)CCC(=O)O)s1`, -0.105.

For `CC(=O)c1cnn(-c2cc(Oc3cccc(C)c3)ncn2)c1C`, the z-score turned out to be 2.24. The result for `Cc1cc(-c2ccccc2)c(C#N)c(=S)[nH]1` reads 0.152. As for `CC1CCc2nc(NC(=O)Nc3ccc4c(c3)OCO4)sc2C1` (stereo unspecified), the figure is -0.337. As for `CCOc1ccc(Cc2c(Cl)nc(SC)nc2N(C)C)cc1`, the figure is -0.458; as for `CC(C)COC(=O)c1cc(=O)[nH]c2ccccc12`, 1.23.

In the case of `C/C(=N\NC(=O)CNc1cccc(C)c1)c1ccc(Br)s1`, the z-score was 0.0989. The result for `Cc1cc(NC(=O)c2cnc3ccccn3c2=O)no1` reads -0.108; that for `O=C(c1ccc(N2CCN(CCO)CC2)nc1)N1CCOCC1`, 0.0375. The result for `O=S1(=O)C[C@@H](O)[C@@H](Nc2ccc(Cl)cc2)C1` reads -0.343; that for `COc1ccc(O)c(/C=N/n2c(-c3ccco3)csc2=Nc2cccnc2)c1`, 0.368. As for `O=c1oc2ccccc2cc1-c1csc(NN=C2CCCC2)n1`, the figure is -0.3; as for `O=C(Nc1ccccc1C(F)(F)F)Nc1cccc2ccccc12`, 0.33; as for `O=C(N/N=C/c1ccc2cccc(OCc3ccccc3)c2n1)c1ccc(Cl)cc1`, 0.327. Regarding `CCOC(=O)C1=C(C)OC(N)=C(C#N)C1c1cncc(-c2ccc(F)cc2)c1` (stereo unspecified), the z-score was found to be 2.92. Regarding `Cc1ccc(Cn2c(SCC(N)=O)nc3c2c(=O)n(C)c(=O)n3C)cc1`, the z-score came to -0.328.

With `COc1cccc2c1OC[C@@H](CO)[C@H]2N(C)C(=O)Nc1ccccc1`, the z-score was 6.33 (active). As for `Cc1ccccc1S(=O)(=O)c1c(C)cc(C)n(C(C)C)c1=O`, the figure is -0.131; as for `CC(C)CCNC(=O)C(c1cccnc1)N(CCc1ccccc1)C(=O)Cn1nnc2ccccc21` (stereo unspecified), 0.555. The compound `Cc1nc2ccccc2cc1C(=O)N/N=C/c1ccco1` gave a z-score of 0.211. As for `CC(=O)Nc1cccc2c1C(=O)NC2=O`, the figure is 0.274.

For the compound `O=C(C1CCN(S(=O)(=O)c2cccnc2)CC1)N1CCCCC1`, the z-score was 0.487.

The compound `COc1ccc(C(=O)CSc2nc3ccccc3n2CC(=O)NC(C)(C)C)cc1` displayed a z-score of -0.144. With `Cc1nn(-c2cccc(Cl)c2)c2c1C(c1cccnc1)C(C#N)=C(N)O2` (stereo unspecified), the z-score is 0.0248. In the case of `CCNC(=S)N1CCN(c2ccc([N+](=O)[O-])cc2)CC1`, the z-score was 0.99. The result for `O=C(NCC1CCCO1)C(c1cccs1)N(C(=O)c1ccc(-c2ccccc2)[nH]1)C1CCCC1` (stereo unspecified) reads -0.0712. On to `NC(=O)COC(=O)c1cc(S(=O)(=O)N2CCOCC2)ccc1N1CCCCC1`, for which the z-score is -0.0501.

Compound `CCOC(=O)c1c(NC(=O)C2=C(C)NC(=S)NC2c2ccc(F)cc2F)sc(C)c1C` (stereo unspecified) registered a z-score of 0.556. The result for `O=C(NNC(=O)c1sc2cccc(Cl)c2c1Cl)Nc1ccccc1` reads -0.00877. With `COc1cc(NCCCCCCCN)c2ncccc2c1`, the z-score turned out to be 2.78. As for `COCCNC(=O)c1onc(CSc2ccc(C)c(C)c2)c1C(=O)O`, the figure is -0.0285. In the case of `Cc1ccc(C(=O)OCC(=O)NCc2ccco2)cc1`, the z-score is -0.195. As for `CCOC(=O)c1c(C)[nH]c(C(=O)COC(=O)/C=C/c2ccc3c(c2)OCO3)c1C`, the figure is 0.00271; as for `COc1ccc(/C=c2\s/c(=C/C(=O)c3ccc(C)cc3)[nH]c2=O)c(OC)c1`, 0.0664. As for `O=c1c2c(nc3c(-c4cccc5ccccc45)c[nH]n13)CCC2`, the figure is -0.52; as for `c1ccc(-c2c(-c3ccccc3)n(Cc3ccco3)c3ncnc(NCCCn4ccnc4)c23)cc1`, 2.78; as for `Cc1ccc(C2CC2c2n[nH]c(=S)n2-c2cccc(Cl)c2)cc1` (stereo unspecified), 0.358.

As to `O=C(CCNC(=O)c1ccccc1Cl)Nc1cccc(C(F)(F)F)c1`, the z-score is -0.204. Turning to `Cc1nn(C)c(C)c1CN(C)C(=O)c1nn2c(c1Br)NC(c1cccs1)CC2C(F)(F)F` (stereo unspecified), the z-score turned out to be 2.24. As for `Cc1cc(C)cc(SCc2noc(C(=O)NCC3CCCO3)c2C(=O)O)c1` (stereo unspecified), the z-score is -0.238. The result for `O=C(COC(=O)CN1C(=O)c2ccccc2C1=O)Nc1ncc(Cl)cc1Cl` reads 0.719; that for `COc1ccc(/C=N/Nc2cc(C)nc(NS(=O)(=O)c3ccc(C)cc3)n2)cc1`, -0.501; that for `COc1ccc(C2CC(c3ccccc3)Nc3nc(N)nn32)cc1` (stereo unspecified), -0.316. `CC(C)(C)NC(=O)CN1CCC(O)(c2ccccc2)CC1`: the z-score is -0.263. The result for `COc1ccc(N(CC(=O)NCc2ccc3c(c2)OCO3)S(=O)(=O)c2c(C)nn(C)c2C)cc1` reads -0.575. The result for `O=C(c1ccccc1-c1ccccc1)N1CCN(c2ccccn2)CC1` reads -0.0481; that for `COc1ccccc1CNS(=O)(=O)c1c(C)[nH]c(=O)[nH]c1=O`, 0.0871; that for `NC(=O)/C=C\c1cn(-c2ccccc2)nc1-c1ccc2c(c1)OCCO2`, 2.14. As for `Cc1ccc(NC(=O)c2cc(NC(=O)CCC(=O)O)ccc2N2CCCCC2)cc1`, the figure is 4.06 (active); as for `O=C(O)/C=C/C(=O)Nc1ccccc1C(=O)Nc1ccccc1`, 0.317; as for `Cc1ccccc1Nc1nc(-c2ccccc2)c(C(=O)Nc2cccnc2)s1`, 0.177.

As to `Cc1ccc(S(=O)(=O)N2CCN(CCO)CC2)cc1-c1nnc2c3ccccc3c(C)nn12`, the z-score was -0.156. The result for `COc1cc2c(cc1NCc1ccccn1)oc1ccccc12` reads -0.0883; that for `Cc1c([N+](=O)[O-])c([N+](=O)[O-])nn1CC(=O)N1CCCCC1`, -0.199. As for `Cn1cc(-c2nc3ccccc3[nH]2)c2ccccc21`, the figure is -1.41; as for `O=C(COc1ccccc1)NC(=S)Nc1ccc2c3c(cccc13)CC2`, 4.29 (active); as for `Cc1cc(N2CCN(c3ccccc3Cl)CC2)n2cc(-c3ccccc3)nc2n1`, 0.105. As for `Cc1nc(NNC(=O)c2ccc(Cl)cc2Cl)cc(-c2ccccc2)n1`, the figure is 0.141; as for `CCCCCCN1N=C(C)C(C(=O)c2ccc(Cl)cc2)C1=O` (stereo unspecified), 0.521.

`COc1cc2c(cc1NC(=O)CSc1ccccc1)oc1ccccc12` showed a z-score of -0.258.

With `O=C(CCc1ccc(S(=O)(=O)N2CCOCC2)cc1)NN=C1CCCCCCC1`, the z-score is -0.592. The result for `COc1cc(NC(=O)c2ccc(C)cc2)c(OC)cc1NC(=O)CN1CCOCC1` reads -0.672; that for `COc1cc(NC(=O)C2CCCCC2)c2ncccc2c1`, -0.248; that for `COC(=O)c1cc(NC(=O)c2cc(C)oc2C)cc(C(=O)OC)c1`, 0.433.

For `N#CCSc1nc2ccc(N3CCOCC3)cc2c(=O)n1CCc1ccccc1`, the z-score is 4.95 (active). The result for `O=C(CSc1nc2ccccc2s1)NNC(=O)Nc1ccc(Cl)c(Cl)c1` reads -0.0417.

On to `CC1(C)C2CC=C(/C=N/NC(=O)c3ccc(O)cc3)C1C2` (stereo unspecified), for which the z-score amounted to -0.0642. As for `O=C(O)c1ccc(CNCc2ccc(Cl)cc2Cl)cc1`, the figure is -0.14. In the case of `Cc1ccc(S(=O)(=O)/N=S(/C)c2ccccc2)cc1` (stereo unspecified), the z-score was 0.693.

Regarding `Cc1nc(NC(=S)NC(=O)c2cccs2)sc1C(=O)N(C)C`, the z-score was -0.329. `Cc1ccccc1Cn1cc(NC(=O)c2nc3ncccn3n2)cn1`: the z-score worked out at 2.77. As for `O=C(Nc1ccc2c3c(cccc13)CC2)c1ccco1`, the figure is 0.0277; as for `O=C(NC(=S)Nc1cc(C(F)(F)F)ccc1Cl)c1ccccc1`, 1.04. As for `Cc1ccc(S(=O)(=O)NCC(C)NS(=O)(=O)c2ccc(C)cc2)cc1` (stereo unspecified), the figure is 2.8. As for `Cn1c(=O)c(NCCO)c2c3c(cccc31)C(=O)c1ccccc1-2`, the figure is -2.23. For the compound `CC(=O)Nc1ccc(SCC(=O)c2cc(C)n(CC(F)(F)F)c2C)cc1`, the z-score is 0.0826. `CSc1nnc(CSc2cc(C)nc(N(C)C)n2)o1`: the z-score is -0.325.

In turn, `COc1ccccc1OCCOc1ccc(C(=O)c2ccccc2)cc1` gave a z-score of 1.04. The result for `COC(=O)c1[nH]c2ccc(C)cc2c1NC(=O)CCN1CCN(Cc2ccc3c(c2)OCO3)CC1` reads 9.23 (active). Take `O=[N+]([O-])c1ccc(/C=N/NC(=S)Nc2ccccc2F)o1`: the z-score is 6.05 (active).

With `CCOc1ccccc1NC(=O)CN(C)S(=O)(=O)c1cccc2nsnc12`, the z-score is -0.173. As for `Cn1ccnc1SCC(=O)Nc1ccccc1`, the figure is 0.326; as for `CC(C)(C)c1cc[n+](/C(C(=S)NC2CC2)=C(/[O-])c2ccc(Cl)s2)cc1`, -0.275; as for `CCOc1ccc2c(c1)c(C(C)=O)c(C)n2-c1ccccc1`, -1.1. The result for `Cc1c(N2C(=O)CS/C2=N\N=C\c2ccc(Br)cc2)c(=O)n(-c2ccccc2)n1C` reads -0.286; that for `CCNC(=S)Nc1scc(-c2ccccc2)c1C(=O)OCC`, 6.92 (active); that for `O=C(NC(=S)Nc1cccc(Cl)c1N1CCCCC1)c1cccs1`, 2.55. As for `CCOC(=O)C1CCCN(C(=O)CSc2nccn2C)C1` (stereo unspecified), the figure is 2.87; as for `CCC(=O)Nc1nnc(SCCOC)s1`, 0.214; as for `COc1ccc2c(Cl)c(C(=O)NCCCn3ccnc3)sc2c1`, -0.0695. `CCn1c2ccccc2c2cc(/C=N/n3cn[nH]c3=S)ccc21`: the z-score is 11.5 (active). As for `Cc1cccc(NC(=O)c2sc(NC(=O)COc3ccccc3)c(C#N)c2C)c1C`, the figure is -0.152; as for `N#Cc1c(N)c(C(=O)c2ccccc2)n2c1CCCC2`, -0.142.

`CCCn1c(=N)n(CCOCCOCCn2c(=N)n(CCC)c3ccccc32)c2ccccc21`: the z-score is 0.012. The result for `Cc1cc(OC(C)C)c2c(-c3ccccc3)cc(=O)oc2c1` reads -0.594; that for `COc1cccc(N(CC(=O)NCc2cccnc2)S(C)(=O)=O)c1`, 3.97 (active); that for `O=C(NC(=S)Nc1ccccc1N1CCOCC1)c1ccc([N+](=O)[O-])cc1`, 0.377.

Compound `COC(=O)c1nnn(CC(=O)Nc2cccc(Cl)c2C)c1C(=O)OC` yielded a z-score of -0.193. As for `S=C(Nc1ccc(Cl)cc1Cl)N1CCOCC1`, the figure is -0.325; as for `CC(C)N(C(=O)Nc1ccc2nccnc2c1)C(C)C`, -0.935.

As for `CC1CC(C)(C)CC2(C1)NC(=O)N(CC(=O)NCC(c1ccco1)N1CCCCC1)C2=O` (stereo unspecified), the z-score is 0.771. The result for `COc1ccc2nc(N=Nc3ccc(N(C)C)cc3)sc2c1` reads 0.141.

Consider `Cc1noc(C)c1COc1cccc(C(=O)OCC(=O)NC(=O)c2ccc(OC(F)F)cc2)c1`, for which the z-score is -0.262. The result for `CC(C)c1[nH]nc2c1C(c1cccc(OC(=O)N3CCOCC3)c1)C(C#N)=C(N)O2` (stereo unspecified) reads -1.23. As for `O=C(CSc1n[nH]c(-c2ccco2)n1)Nc1sc2c(c1C(=O)Nc1ccccc1)CCCC2`, the figure is -0.294; as for `COc1cc(/C=N/NC(=O)C(Cc2c[nH]c3ccccc23)NC(=O)OCc2ccccc2)cc([N+](=O)[O-])c1O` (stereo unspecified), -0.505; as for `CC(C)c1ccc(OCC(=O)N(Cc2ccccc2)c2ccccn2)cc1`, -0.499. As for `C/C(=N\NC(=S)Nc1cccc(C)c1)c1ccccc1`, the z-score was 5.36 (active).
